# Unmarked numbers belong to inactive results. Inconclusive results are not listed. Entries that show only a call come without a potency. Calls of active or inactive are those of the source. Calls come from the whole dose curve; as a rule, active = well fitted curve in the direction sought with a large enough effect in the repeat runs; inconclusive = weak or mixed curves; inactive = no such curve, though single readings can be large; an effect the other way counts as inactive or inconclusive.
# Experiments:
# [1] = A CellTox Green Cytotoxicity Assay to monitor cytotoxicity in HEK293 cells - 40 hour (AID 1224871); note: nearly all actives have a fitted effect of over 45% in size; note: potency is the fitted concentration of half-maximal effect
# Procedure, shortened: (§1)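 Dead-cell fluorescence measured kinetically: asymmetric cyanine dye, HEK293, 600 cells/well, 5 h settle, 23 nL cpd/DMSO, 37 C, reads 0–40 h every 8 h.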
# [2] = qHTS RealTime-Glo MT Cell Viability Assay in HepG2 cells - 8 hour (AID 1224873); note: nearly all actives have a fitted effect of over 55% in size
# Procedure, shortened: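 Real-time viability: cells seeded at 600 per well together with NanoLuc and cell-permeant prosubstrate, compounds added after 5 h incubation. Luminescence tracked at 0, 8, 16, 24, 32 and 40 h of exposure.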
# [3] = A CellTox Green Cytotoxicity Assay to monitor cytotoxicity in HEK293 cells - 24 hour (AID 1224875); note: series mostly up to about 77 µM; nearly all actives have a fitted effect of over 45% in size
# Procedure, shortened: as §1
# [4] = A CellTox Green Cytotoxicity Assay to monitor cytotoxicity in HepG2 cells - 16 hour (AID 1224876); note: nearly all actives have a fitted effect of over 45% in size
# Procedure, shortened: (§2)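 First, HepG2 cells (600/well) mixed with reagent were plated; second, after 5 h at 37 C they received compounds via pintool; third, fluorescence was measured at 0 h through 40 h at 8 h intervals.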
# [5] = qHTS RealTime-Glo MT Cell Viability Assay in HepG2 cells - 32 hour (AID 1224877); note: nearly all actives have a fitted effect of over 55% in size
# Procedure, shortened: (§3)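 Tox21 10K library screened in qHTS format on HepG2 cells carrying RealTime-Glo reagents. Compounds were added after a 5 h preincubation, and the luminescent signal from continuous culture was measured repeatedly during 40 h treatment.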
# [6] = A CellTox Green Cytotoxicity Assay to monitor cytotoxicity in HepG2 cells - 24 hour (AID 1224878); note: nearly all actives have a fitted effect of over 45% in size; note: potency is the fitted concentration of half-maximal effect
# Procedure, shortened: as §2
# [7] = A CellTox Green Cytotoxicity Assay to monitor cytotoxicity in HEK293 cells - 32 hour (AID 1224881); note: nearly all actives have a fitted effect of over 40% in size
# Procedure, shortened: as §1
# [8] = A CellTox Green Cytotoxicity Assay to monitor cytotoxicity in HepG2 cells - 0 hour (AID 1224882); note: nearly all actives have a fitted effect of over 35% in size
# Procedure, shortened: as §2
# [9] = A CellTox Green Cytotoxicity Assay to monitor cytotoxicity in HepG2 cells - 32 hour (AID 1224883); note: nearly all actives have a fitted effect of over 50% in size; note: potency is the fitted concentration of half-maximal effect
# Procedure, shortened: as §2
# [10] = A CellTox Green Cytotoxicity Assay to monitor cytotoxicity in HEK293 cells - 8 hour (AID 1224884); note: nearly all actives have a fitted effect of over 35% in size
# Procedure, shortened: as §1
# [11] = qHTS RealTime-Glo MT Cell Viability Assay in HepG2 cells - 16 hour (AID 1224885); note: nearly all actives have a fitted effect of over 50% in size
# Procedure, shortened: as §3
# [12] = A CellTox Green Cytotoxicity Assay to monitor cytotoxicity in HEK293 cells - 16 hour (AID 1224888); note: nearly all actives have a fitted effect of over 35% in size
# Procedure, shortened: as §1
# [13] = A CellTox Green Cytotoxicity Assay to monitor cytotoxicity in HepG2 cells - 8 hour (AID 1224890); note: nearly all actives have a fitted effect of over 45% in size
# Procedure, shortened: as §2
# [14] = qHTS RealTime-Glo MT Cell Viability Assay in HEK293 cells - 40 hour (AID 1224874); details: RealTime-Glo luminescence; max response: hits give low values; note: nearly all actives have a fitted effect of over 50% in size; note: potency is the fitted concentration of half-maximal effect
# Procedure, shortened: (§4)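 600 HEK293 cells per well, dispensed already mixed with RealTime-Glo MT reagents. Compound dosing came 5 h later. The same wells were read for luminescence at 0, 8, 16, 24, 32 and 40 h of exposure at 37 C.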
# [15] = A CellTox Green Cytotoxicity Assay to monitor cytotoxicity in HepG2 cells - 40 hour (AID 1224879); note: nearly all actives have a fitted effect of over 40% in size; note: potency is the fitted concentration of half-maximal effect
# Procedure, shortened: as §2
# [16] = qHTS RealTime-Glo MT Cell Viability Assay in HEK293 cells - 0 hour (AID 1224880)
# Procedure, shortened: as §4
# [17] = qHTS RealTime-Glo MT Cell Viability Assay in HepG2 cells - 0 hour (AID 1224889); note: nearly all actives have a fitted effect of over 50% in size
# Procedure, shortened: as §3
# [18] = qHTS RealTime-Glo MT Cell Viability Assay in HEK293 cells - 24 hour (AID 1224886); note: nearly all actives have a fitted effect of over 50% in size; note: potency is the fitted concentration of half-maximal effect; for activity change, negative = cytotoxicity: top concentration of the series differs between compounds
# Procedure, shortened: (§5)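 Luminescence generated by NanoLuc from substrate produced by living HEK293 cells served as the viability signal. Each value reflects the reading at its stated time point during continuous 40 h compound exposure at 37 C.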
# [19] = qHTS RealTime-Glo MT Cell Viability Assay in HEK293 cells - 8 hour (AID 1224887); note: nearly all actives have a fitted effect of over 50% in size; note: potency is the fitted concentration of half-maximal effect; for activity change, negative = cytotoxicity: top concentration of the series differs between compounds
# Procedure, shortened: as §4
# [20] = qHTS RealTime-Glo MT Cell Viability Assay in HEK293 cells - 16 hour (AID 1224872)
# Procedure, shortened: as §5
smiles,measurement,setting,value
CC(c1ccc(O)cc1)(c1ccc(O)cc1)c1ccc(O)cc1,Potency,[1],inactive
same,Potency,[2],inactive
same,Potency,[3],inactive
same,Potency,[4],inactive
same,Potency,[5],inactive
same,Potency,[6],inactive
same,Potency,[7],inactive
same,Potency,[8],inactive
same,Potency,[9],inactive
same,Potency,[10],inactive
same,Potency,[11],inactive
same,Potency,[12],inactive
same,Potency,[13],inactive
BrCC(Br)C1CCC(Br)C(Br)C1 (stereo not drawn),Potency,[1],inactive
same,Potency,[2],inactive
same,max response,[14],-20.5%
same,Potency,[3],inactive
same,Potency,[4],inactive
same,Potency,[5],inactive
same,Potency,[6],inactive
same,Potency,[15],inactive
same,Potency,[16],inactive
same,Potency,[7],inactive
same,Potency,[8],inactive
same,Potency,[9],inactive
same,Potency,[10],inactive
same,Potency,[11],inactive
same,Potency,[12],inactive
same,Potency,[17],inactive
same,Potency,[13],inactive
CCCN(CCCl)c1c([N+](=O)[O-])cc(C(F)(F)F)cc1[N+](=O)[O-],Potency,[1],inactive
same,Potency,[2],inactive
same,max response,[14],1.89%
same,Potency,[3],inactive
same,Potency,[4],inactive
same,Potency,[5],inactive
same,Potency,[6],inactive
same,Potency,[15],inactive
same,Potency,[16],inactive
same,Potency,[7],inactive
same,Potency,[8],inactive
same,Potency,[9],inactive
same,Potency,[10],inactive
same,Potency,[11],inactive
same,Potency,[18],inactive
same,Potency,[19],38.9 µM (active)
same,Potency,[12],inactive
same,Potency,[17],inactive
same,Potency,[13],inactive
O=C(Nc1ccccc1)Nc1ccnc(Cl)c1,Potency,[1],inactive
same,Potency,[2],inactive
same,Potency,[14],19.5 µM (active)
same,Potency,[3],inactive
same,Potency,[4],inactive
same,Potency,[5],inactive
same,Potency,[6],inactive
same,Potency,[16],inactive
same,Potency,[7],inactive
same,Potency,[8],inactive
same,Potency,[10],inactive
same,Potency,[11],inactive
same,Potency,[18],19.5 µM (active)
same,Potency,[12],inactive
same,Potency,[13],inactive
O=C=Nc1ccc(Cl)cc1,Potency,[1],inactive
same,Potency,[20],inactive
same,max response,[14],-3%
same,Potency,[3],inactive
same,Potency,[4],inactive
same,Potency,[5],inactive
same,Potency,[6],inactive
same,Potency,[16],inactive
same,Potency,[7],inactive
same,Potency,[8],inactive
same,Potency,[9],inactive
same,Potency,[10],inactive
same,Potency,[11],inactive
same,Potency,[18],inactive
same,Potency,[19],inactive
same,Potency,[12],inactive
same,Potency,[17],inactive
same,Potency,[13],inactive
CN1C(=O)NC(=O)C(C)(C2=CCCCC2)C1=O (stereo not drawn),Potency,[20],inactive
same,Potency,[2],inactive
same,max response,[14],11.8%
same,Potency,[3],inactive
same,Potency,[4],inactive
same,Potency,[6],inactive
same,Potency,[15],inactive
same,Potency,[16],inactive
same,Potency,[7],inactive
same,Potency,[8],inactive
same,Potency,[9],inactive
same,Potency,[10],inactive
same,Potency,[11],inactive
same,Potency,[18],inactive
same,Potency,[19],inactive
same,Potency,[12],inactive
same,Potency,[17],inactive
same,Potency,[13],inactive
O=Cc1ccc(Cl)cc1Cl,Potency,[20],inactive
same,Potency,[2],inactive
same,max response,[14],-1.06%
same,Potency,[3],inactive
same,Potency,[4],inactive
same,Potency,[5],inactive
same,Potency,[6],inactive
same,Potency,[15],inactive
same,Potency,[16],inactive
same,Potency,[7],inactive
same,Potency,[8],inactive
same,Potency,[9],inactive
same,Potency,[10],inactive
same,Potency,[11],inactive
same,Potency,[18],inactive
same,Potency,[12],inactive
same,Potency,[17],inactive
O=C1C(=O)c2cccc3cccc1c23,Potency,[1],inactive
same,Potency,[3],inactive
same,Potency,[4],inactive
same,Potency,[6],inactive
same,Potency,[15],inactive
same,Potency,[7],inactive
same,Potency,[8],inactive
same,Potency,[9],inactive
same,Potency,[10],inactive
same,Potency,[11],inactive
same,Potency,[12],inactive
O=C(CBr)OCc1ccccc1,Potency,[1],inactive
same,Potency,[3],inactive
same,Potency,[4],inactive
same,Potency,[5],inactive
same,Potency,[6],inactive
same,Potency,[15],inactive
same,Potency,[16],inactive
same,Potency,[7],inactive
same,Potency,[8],inactive
same,Potency,[9],inactive
same,Potency,[11],inactive
same,Potency,[19],inactive
same,Potency,[12],inactive
same,Potency,[13],inactive
CC(C)(C)C(O)C(Oc1ccc(Cl)cc1)n1cncn1 (stereo not drawn),Potency,[1],5.49 µM (active)
same,Potency,[14],11 µM (active)
same,Potency,[3],inactive
same,Potency,[5],inactive
same,Potency,[6],43.6 µM (active)
same,Potency,[15],43.6 µM (active)
same,Potency,[16],inactive
same,Potency,[7],inactive
same,Potency,[8],inactive
same,Potency,[9],43.6 µM (active)
same,Potency,[10],inactive
same,Potency,[11],inactive
same,Potency,[18],12.3 µM (active)
same,Potency,[12],inactive
same,Potency,[17],inactive
CO/C=C(/C(=O)OC)c1ccccc1COc1cccc(C(F)(F)F)n1,Potency,[1],3.89 µM (active)
same,Potency,[14],6.16 µM (active)
same,Potency,[3],inactive
same,Potency,[4],inactive
same,Potency,[5],inactive
same,Potency,[6],inactive
same,Potency,[15],inactive
same,Potency,[16],inactive
same,Potency,[8],inactive
same,Potency,[9],inactive
same,Potency,[11],inactive
same,Potency,[12],inactive
same,Potency,[13],inactive
[CH3][Sn]([CH3])([Cl])[Cl],Potency,[1],inactive
same,Potency,[3],inactive
same,Potency,[4],inactive
same,Potency,[5],inactive
same,Potency,[6],inactive
same,Potency,[16],inactive
same,Potency,[7],inactive
same,Potency,[8],inactive
same,Potency,[9],inactive
same,Potency,[10],inactive
same,Potency,[11],inactive
same,Potency,[19],inactive
same,Potency,[12],inactive
same,Potency,[17],inactive
[O-][Cl+]O,Potency,[20],inactive
same,Potency,[2],inactive
same,max response,[14],2.38%
same,Potency,[3],inactive
same,Potency,[4],inactive
same,Potency,[5],inactive
same,Potency,[6],inactive
same,Potency,[15],inactive
same,Potency,[16],inactive
same,Potency,[8],inactive
same,Potency,[9],inactive
same,Potency,[10],inactive
same,Potency,[11],inactive
same,Potency,[18],inactive
same,Potency,[19],inactive
same,Potency,[12],inactive
same,Potency,[17],inactive
NCC(CC(=O)O)c1ccc(Cl)cc1 (stereo not drawn),"activity change, negative = cytotoxicity",[20],0.531% [at 0.29 µM]
same,"viability change, negative = cytotoxic",[2],0.906% [at 0.29 µM]
same,max response,[14],8.41%
same,activity change,[3],"-19.1% [at 0.29 µM, hits give high values]"
same,cytotoxicity increase,[4],-3.17% [at 0.29 µM]
same,"activity change, negative = cytotoxic",[5],-0.345% [at 0.29 µM]
same,cytotoxicity,[6],-3.56% [at 0.29 µM]
same,cytotoxicity increase,[15],-9.33% [at 0.29 µM]
same,"activity change, negative = cytotoxicity",[16],-1.28% [at 0.29 µM]
same,cytotoxicity increase,[7],-17.2% [at 0.29 µM]
same,cytotoxicity,[8],0.813% [at 0.29 µM]
same,cytotoxicity increase,[9],-7.65% [at 0.29 µM]
same,cytotoxicity increase,[10],-12.5% [at 0.29 µM]
same,"activity change, negative = cytotoxic",[11],-0.45% [at 0.29 µM]
same,"activity change, negative = cytotoxicity",[18],4.3% [at 0.29 µM]
same,"activity change, negative = cytotoxicity",[19],1.53% [at 0.29 µM]
same,activity change,[12],"-9.31% [at 0.29 µM, hits give high values]"
same,"activity change, negative = cytotoxicity",[17],-4.46% [at 0.29 µM]
same,cytotoxicity increase,[13],-2.04% [at 0.29 µM]
CC(=O)CCC(C)=O,Potency,[20],inactive
same,Potency,[2],inactive
same,max response,[14],11.7%
same,Potency,[3],inactive
same,Potency,[4],inactive
same,Potency,[5],inactive
same,Potency,[6],inactive
same,Potency,[15],inactive
same,Potency,[16],inactive
same,Potency,[7],inactive
same,Potency,[8],inactive
same,Potency,[9],inactive
same,Potency,[10],inactive
same,Potency,[11],inactive
same,Potency,[18],inactive
same,Potency,[19],inactive
same,Potency,[12],inactive
same,Potency,[13],inactive
